Data as given in PubChem BioAssay AID1159580 (chemical genetic matrix, 2015).
Values joined by “and” are separate entries in the source; they are usually repeats but may differ in a detail not shown here. Equal entries are not always repeated. About 2,000 (36%) of roughly 5,500 compounds were called active. Inconclusive results (about 18%) are left out. Cut-off read from the data, not from the text of the source: active = normalized growth mostly below about 0.91 (no sharp cut-off); inconclusive = no clear call, values can overlap the other calls; inactive = mostly above about 0.92. This is one part of the list.

Assay: chemical genetic growth profiling, strain panel (AID 1159580);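 note: tested at 20 µM; growth read once vehicle control cultures reached saturation at 30 °C; 1 = growth at the plate median or of vehicle wells; lower values mean less growth of the strain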
Settings: growth OD

Measured: normalized growth

NCCc1c[nH]c2ccccc12
inactive: S. cerevisiae deletion strains, locus YJR075W, strain HOC1, active compounds read low 1.01 and 0.992 | S. cerevisiae deletion strains, locus YKL009W, strain mrt4, active compounds read low 0.991 | S. cerevisiae deletion strains, locus YKL068W, active compounds read low 0.987 | S. cerevisiae deletion strains, locus YKL085W, strain MDH1 (second series), active compounds read low 0.996 | S. cerevisiae deletion strains, locus YKL085W, strain MDH1, active compounds read low 0.996 | S. cerevisiae deletion strains, locus YKL160W, strain elf1, active compounds read low 0.968 | S. cerevisiae deletion strains, locus YKL190W, strain CNB1, active compounds read low 0.996 | S. cerevisiae deletion strains, locus YKR001C, strain vps1, active compounds read low 0.987 | S. cerevisiae deletion strains, locus YKR026C, strain gcn3, active compounds read low 0.958 | S. cerevisiae deletion strains, locus YKR091W, strain srl3, active compounds read low 0.976 | S. cerevisiae deletion strains, locus YLL001W, strain dnm1, active compounds read low 0.958 | S. cerevisiae deletion strains, locus YLL026W, active compounds read low 0.941 | S. cerevisiae deletion strains, locus YLL041C, strain sdh2, active compounds read low 0.965 | S. cerevisiae deletion strains, locus YLR027C, strain aat2, active compounds read low 0.974 | S. cerevisiae deletion strains, locus YLR039C, strain RIC1, active compounds read low 0.988 | S. cerevisiae deletion strains, locus YLR058C, strain SHM2, active compounds read low 0.975 | S. cerevisiae deletion strains, locus YLR102C, strain apc9, active compounds read low 0.996 | S. cerevisiae deletion strains, locus YLR113W, strain HOG1, active compounds read low 0.999 | S. cerevisiae deletion strains, locus YLR221C, strain rsa3, active compounds read low 0.998 | S. cerevisiae deletion strains, locus YLR258W, strain gsy2, active compounds read low 0.965 | S. cerevisiae deletion strains, locus YLR262C, strain YPT6 (second series), active compounds read low 0.956 | S. cerevisiae deletion strains, locus YLR262C, strain YPT6, active compounds read low 0.934 | S. cerevisiae deletion strains, locus YLR268W, strain sec22, active compounds read low 1.06 | S. cerevisiae deletion strains, locus YLR320W, strain mms22, active compounds read low 0.985 | S. cerevisiae deletion strains, locus YLR330W, strain CHS5, active compounds read low 0.973 | S. cerevisiae deletion strains, locus YLR342W, strain FKS1 (second series), active compounds read low 0.986 | S. cerevisiae deletion strains, locus YLR342W, strain FKS1, active compounds read low 0.972 | S. cerevisiae deletion strains, locus YLR357W, strain rsc2, active compounds read low 0.987 | S. cerevisiae deletion strains, locus YLR370C, strain arc18, active compounds read low 0.94 | S. cerevisiae deletion strains, locus YLR371W, strain rom2, active compounds read low 0.982 | S. cerevisiae deletion strains, locus YLR384C, strain iki3, active compounds read low 0.949 | S. cerevisiae deletion strains, locus YLR418C, strain cdc73, active compounds read low 0.99 | S. cerevisiae deletion strains, locus YML016C, strain PPZ1, active compounds read low 0.99 | S. cerevisiae deletion strains, locus YML032C, strain rad52, active compounds read low 1.01 | S. cerevisiae deletion strains, locus YML120C, strain ndi1, active compounds read low 0.962 | S. cerevisiae deletion strains, locus YML124C, strain tub3, active compounds read low 0.988 | S. cerevisiae deletion strains, locus YMR058W, strain fet3, active compounds read low 0.96 | S. cerevisiae deletion strains, locus YMR078C, strain ctf18, active compounds read low 0.986 | S. cerevisiae deletion strains, locus YMR125W, strain sto1, active compounds read low 0.96 | S. cerevisiae deletion strains, locus YMR129W, active compounds read low 0.973 | S. cerevisiae deletion strains, locus YMR205C, strain PFK2, active compounds read low 0.975 | S. cerevisiae deletion strains, locus YMR223W, strain ubp8, active compounds read low 0.955 | S. cerevisiae deletion strains, locus YMR231W, strain pep5, active compounds read low 0.97 | S. cerevisiae deletion strains, locus YMR263W, strain SAP30, active compounds read low 0.995 | S. cerevisiae deletion strains, locus YMR307W, strain GAS1, active compounds read low 0.987 | S. cerevisiae deletion strains, locus YNL067W, strain RPL9B, active compounds read low 1.03 | S. cerevisiae deletion strains, locus YNL071W, strain lat1, active compounds read low 0.973 | S. cerevisiae deletion strains, locus YNL128W, strain TEP1, active compounds read low 0.976 | S. cerevisiae deletion strains, locus YNL153C, strain GIM3, active compounds read low 1.02 | S. cerevisiae deletion strains, locus YNL175C, strain NOP13, active compounds read low 1 | S. cerevisiae deletion strains, locus YNL183C, strain NPR1, active compounds read low 0.97 | S. cerevisiae deletion strains, locus YNL197C, strain WHI3, active compounds read low 0.989 | S. cerevisiae deletion strains, locus YNL209W, strain ssb2, active compounds read low 0.96 | S. cerevisiae deletion strains, locus YNL224C, strain SQS1, active compounds read low 1 | S. cerevisiae deletion strains, locus YNL233W, strain BNI4, active compounds read low 1.01 | S. cerevisiae deletion strains, locus YNL248C, strain rpa49, active compounds read low 0.986 | S. cerevisiae deletion strains, locus YNL250W, strain rad50, active compounds read low 0.974 | S. cerevisiae deletion strains, locus YNL271C, strain bni1, active compounds read low 0.994 | S. cerevisiae deletion strains, locus YNL298W, strain CLA4, active compounds read low 0.995 | S. cerevisiae deletion strains, locus YNL307C, strain MCK1, active compounds read low 0.984 | S. cerevisiae deletion strains, locus YNL322C, strain KRE1 (second series), active compounds read low 0.943 | S. cerevisiae deletion strains, locus YNL322C, strain KRE1, active compounds read low 0.988 | S. cerevisiae deletion strains, locus YNR049C, strain mso1, active compounds read low 0.959 | S. cerevisiae deletion strains, locus YNR052C, strain pop2, active compounds read low 0.985 | S. cerevisiae deletion strains, locus YOL006C, strain TOP1, active compounds read low 1.05 | S. cerevisiae deletion strains, locus YOL012C, strain htz1 1.16 | S. cerevisiae deletion strains, locus YOL147C, strain pex11, active compounds read low 0.988 | S. cerevisiae deletion strains, locus YOR001W, strain rrp6, active compounds read low 0.971 | S. cerevisiae deletion strains, locus YOR061W, strain CKA2, active compounds read low 0.97 | S. cerevisiae deletion strains, locus YOR069W, strain VPS5, active compounds read low 0.992 | S. cerevisiae deletion strains, locus YOR070C, strain gyp1, active compounds read low 0.982 | S. cerevisiae deletion strains, locus YOR080W, strain dia2, active compounds read low 0.959 | S. cerevisiae deletion strains, locus YOR083W, strain WHI5 (second series), active compounds read low 0.966 | S. cerevisiae deletion strains, locus YOR083W, strain WHI5, active compounds read low 0.982 | S. cerevisiae deletion strains, locus YOR106W, strain vam3, active compounds read low 0.942 | S. cerevisiae deletion strains, locus YOR136W, strain idh2, active compounds read low 0.978 | S. cerevisiae deletion strains, locus YOR144C, strain elg1, active compounds read low 0.999 | S. cerevisiae deletion strains, locus YOR184W, strain ser1, active compounds read low 1 | S. cerevisiae deletion strains, locus YOR231W, strain MKK1, active compounds read low 0.979 | S. cerevisiae deletion strains, locus YOR265W, strain rbl2, active compounds read low 0.954 | S. cerevisiae deletion strains, locus YOR270C, strain vph1, active compounds read low 0.892 | S. cerevisiae deletion strains, locus YOR290C, strain snf2, active compounds read low 0.959 | S. cerevisiae deletion strains, locus YOR316C, strain cot1, active compounds read low 0.995 | S. cerevisiae deletion strains, locus YPL051W, strain arl3, active compounds read low 0.973 | S. cerevisiae deletion strains, locus YPL055C, strain LGE1, active compounds read low 0.99 | S. cerevisiae deletion strains, locus YPL078C, strain atp4, active compounds read low 0.943 | S. cerevisiae deletion strains, locus YPL106C, strain sse1, active compounds read low 0.916 | S. cerevisiae deletion strains, locus YPL240C, strain hsp82, active compounds read low 0.962 | S. cerevisiae deletion strains, locus YPL241C, strain CIN2, active compounds read low 0.99 and 0.999 | S. cerevisiae deletion strains, locus YPL256C, strain CLN2, active compounds read low 0.951 | S. cerevisiae deletion strains, locus YPR119W, strain clb2, active compounds read low 0.992 | S. cerevisiae deletion strains, locus YPR141C, strain kar3, active compounds read low 0.983 | S. cerevisiae deletion strains, locus YPR163C, strain tif3, active compounds read low 0.986 | S. cerevisiae deletion strains, locus YPR167C, strain met16, active compounds read low 0.994 | S. cerevisiae deletion strains, strain wtn01, active compounds read low 1.02 | S. cerevisiae strains, strain wild type, active compounds read low 0.987
